Assay outcomes as filed in PubChem BioAssay.
HP1b binding inh: HP1-beta chromodomain-methylated histone interaction inhibition | P83916 | AlphaScreen HP1-beta / biotin-H3K9me3 peptide binding | Potency, µM (highest dose often 114 µM), without a hit: at the top dose activity change, negative = inhibition, most hits filed as inhibitors | hit rate 0.56% among 390,000 | AID 540317; also: nearly all actives have a fitted effect of over 70% in size
Target sequence (P83916 whole entry, looked up): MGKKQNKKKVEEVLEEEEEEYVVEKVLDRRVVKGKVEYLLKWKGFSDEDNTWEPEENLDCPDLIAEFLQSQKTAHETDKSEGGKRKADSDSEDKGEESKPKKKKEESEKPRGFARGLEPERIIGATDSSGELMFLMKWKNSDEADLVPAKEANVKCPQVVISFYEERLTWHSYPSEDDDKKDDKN
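Compound inhibition of the preformed complex between 50 nM HP1-beta and 50 nM biotinylated H3K9me3 peptide was read by AlphaScreen. Buffer was PBS pH 7.4 with 0.01% Tween-20. Incubations ran 30 min at room temperature, with 10 ug/mL donor/acceptor beads.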
JMJD2A Tudor inh: inhibitors of human JMJD2A Tudor domain | Potency, µM (doses to about 114 µM), inactives show at the top dose activity change, negative = inhibition, actives largely listed as inhibitors | hit rate 4.4% among 390,000 | AlphaScreen JMJD2A-Tudor / H3K4me3 peptide binding | O75164; also: % is scaled to controls: 0 for no effect and ±100 for the full control effect; nearly all actives have a fitted effect of over 50% in size
G9a inh: blocks human histone lysine methyltransferase G9a | Potency, µM (series often up to 102 µM), inactives show top-dose activity, negative = inhibition, most hits filed as inhibitors | hit rate 8.8% among 350,000 | G9a H3K9 monomethylation, AlphaScreen, 2 h | Q96KQ7; also: % is scaled to controls: 0 for no effect and ±100 for the full control effect; nearly all actives have a fitted effect of over 75% in size
Target sequence (Q96KQ7 913-1193 limits assumed): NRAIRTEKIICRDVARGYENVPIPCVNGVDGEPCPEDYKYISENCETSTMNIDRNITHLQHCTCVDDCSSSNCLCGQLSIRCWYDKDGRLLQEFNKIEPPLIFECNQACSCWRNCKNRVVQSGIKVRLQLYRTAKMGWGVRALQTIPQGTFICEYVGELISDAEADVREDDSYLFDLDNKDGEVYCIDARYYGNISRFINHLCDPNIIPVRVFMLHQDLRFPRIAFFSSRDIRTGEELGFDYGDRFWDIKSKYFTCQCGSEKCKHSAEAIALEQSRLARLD
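Using a bead-based AlphaScreen, monomethylated H3K9 product from 2 h room-temperature reactions (G9a 20 nM, peptide 500 nM, SAM 20 uM) was detected with 0.5 ug/mL rabbit anti-H3K9me1 antibody.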
L3MBTL1 inh: L3MBTL1 (human) inhibition | Potency, µM (titrated, usually from 57.1 µM), for inactives: at the top dose activity, negative = inhibition, actives largely listed as inhibitors | AlphaScreen L3MBTL1–H3K9me1 peptide binding | hit rate 0.66% among 230,000; also: % is scaled to controls: 0 for no effect and ±100 for the full control effect; nearly all actives have a fitted effect of over 60% in size
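L3MBTL1 50 nM + b-AHA-H3(1-15)K9me1 75 nM, 30 min RT; compound added, 30 min RT; streptavidin donor/Ni-chelate acceptor beads 10 ug/mL each final, 30 min RT dark; AlphaScreen read.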
BAZ2B block: blocks human BAZ2B; Q9UIF8; AlphaScreen BAZ2B-H3K14Ac peptide displacement; Potency, µM (series often up to 114 µM), for the others: at the top dose activity change, negative = inhibition, usual class: inhibitors; hit rate 4.4% among 360,000; AID 504333; also: % is scaled to controls: 0 for no effect and ±100 for the full control effect; nearly all actives have a fitted effect of over 60% in size
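In this displacement format the biotinylated H3(5-23) peptide acetylated at Lys14 serves as ligand at 50 nM, with BAZ2B at 50 nM in PBS pH 7.4 containing 0.01% Tween-20. Donor and acceptor beads are 10 ug/mL final.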
Sfp PPTase inh: inhibitors of Bacillus subtilis Sfp phosphopantetheinyl transferase; Q9F4F7; Potency, µM, without a hit: largest response in the series, negative = inhibition, hits mostly inhibitors; Biochemical Sfp PPTase activity, qHTS; hit rate 3.5% among 310,000; AID 1490;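 also: the enzyme is Sfp with the accession as filed and its product quenches rhodamine fluorescence; 0% = enzyme reaction without inhibitor and -100% = no enzyme wells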
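With Hepes-Na pH 7.6 buffer containing 10 mM MgCl2, Sfp (15 nM) modified BHQ-2-YbbR (12.5 uM) using rhodamine-CoA (5 uM). Two reads 30 minutes apart at 525/598 nm yielded each well's rate.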
Starred values were filed as active, the others as inactive; ? = inconclusive; nt = not tested or not shown; [ ] = another dose, or the depositor's remark. Rows were chosen to be rich in hits. Some 12% of all compounds tested hit in one or more screens of this group. Calls follow the shape of the dose curve; as a rule, active = well fitted curve in the direction sought with a large enough effect; inconclusive = small, poorly fitted or top-dose-only effect, or another doubt; inactive = no such curve, though single readings can be large; an effect the other way counts as inactive or inconclusive. Potency is read from the fitted curve at half-maximal effect.

SMILES	HP1b binding inh	JMJD2A Tudor inh	G9a inh	L3MBTL1 inh	BAZ2B block	Sfp PPTase inh
COc1ccc(N2C(=O)CC(Sc3nnc(-c4ccccc4F)n3C)C2=O)cc1 (stereo not drawn)	-12.7%	-22.1%	11.2µM*	nt	-9.4%	1.0%
O=C(NN1C(=O)/C(=C/c2ccc(O)cc2)SC1=S)c1ccccc1O	?	50.1µM*	?	nt	39.8µM*	-6.6%
Cc1nn(-c2ccc(N3CCCC3)nn2)c(C)c1CCC(=O)Nc1ccc(F)cc1F	38.0%	-23.0%	13.4%[59 µM]	nt	-19.8%	nt
Cc1cc(C)nc(SCC(=O)Nc2ccc(S(=O)(=O)Nc3onc(C)c3C)cc2)n1	43.8%	-4.8%	-15.9%	6.8%	4.5%	13.9%
O=C(CN1C(=O)NC2(CCCC2)C1=O)Nc1cc(Cl)ccc1N1CCOCC1	13.8%	-7.5%	-39.6%	-3.9%	8.8%	nt
CC(c1ccccc1)N1CCn2c(nc3cc(NC(=O)NC4CCCCC4)ccc32)C1 (stereo not drawn)	7.5%	-24.1%	35.5µM*	nt	10.1%	-6.4%
OC(CN1CCNCC1)Cn1c2ccccc2c2ccccc21 (stereo not drawn)	12.4%	-27.9%	50.1µM*	nt	-18.8%	0.1%
Cc1cc(N2CCN(C)CC2)nc(=S)[nH]1	54.2%	-9.0%	39.8µM*	9.4%	-29.5%	50.1µM*
Cc1[nH]c2ccccc2c1C(c1ccccc1)c1ccc(Cl)s1 (stereo not drawn)	23.0%	?	-8.6%[59 µM]	nt	?	nt
Cc1cccc(N(C(=O)CS(=O)CC(=O)Nc2ccc3c(c2)OCO3)C(C)C(=O)NC2CCCC2)c1C (stereo not drawn)	22.9%	-4.8%	56.2µM*	nt	-27.7%	-14.4%
CN(C(=O)c1cc2nc(-c3ccco3)cc(C(F)(F)F)n2n1)C1CCCCC1	15.9%	5.5%	56.2µM*	23.0%	12.7%	50.1µM*
CCC1CCCCN1Cc1ccc(OC)c(C)c1C (stereo not drawn)	27.9%	-13.2%	25.1µM*	nt	?	-3.0%
Cc1nc(C)c(-c2csc(Nc3ccccn3)n2)s1	9.0%	-32.8%	?	-4.5%	?	-21.5%
O=C(NN1C(=O)/C(=C/c2cc([N+](=O)[O-])ccc2O)SC1=S)c1ccccc1O	nt	nt	-18.3%[2.33 µM]	4.47µM*	5.62µM*	nt
COC(=O)c1ccc(-c2nc(O)c3cnccn23)cc1	25.5%	-7.9%	?	11.0%	-10.2%	-0.8%
Nn1c(-c2ccco2)n[nH]c1=S	?	7.08µM*	8.91µM*	12.1%	50.1µM*	56.2µM*
Cc1cc(OCC(=O)N(Cc2ccc(N(C)C)cc2)Cc2ccco2)cc(C)c1Cl	-16.7%	14.1µM*	11.2µM*	nt	10µM*	nt
Cc1ccc(C(=O)N2CCN(c3ccccc3)CC2)cc1NC(=O)c1nsc2ccccc12	5.8%[57 µM]	-30.8%	-38.8%[59 µM]	nt	0.9%	nt
COc1cc(C(C(=O)NCC2CCCO2)N(C(=O)Cn2nnc3ccccc32)c2ccc(C(C)=O)cc2)ccc1O (stereo not drawn)	19.3%	-12.9%	?	nt	-0.2%	7.2%
COc1ccccc1NC(=O)c1ncoc1-c1ccco1	-2.9%	-12.3%	-4.7%[59 µM]	nt	-5.8%	nt
Cc1cc(C)c(S(=O)(=O)NCC(c2cccs2)S(=O)(=O)c2ccccc2)c(C)c1 (stereo not drawn)	75.7%	-8.4%	-1.5%[59 µM]	nt	-4.4%	nt
COc1ccc(C(=O)Oc2c(OC)cc(C(=S)N3CCOCC3)cc2OC)cc1OC	?	?	-9.0%[0.501 µM]	2.6%[2.29 µM]	-12.3%	39.8µM*
O=C1[C@@H]2[C@H]3[C@H](O)[C@H](O)C/C(=N/OC[C@@H](O)COCc4ccco4)[C@@H]3CC[C@H]2C(=O)N1c1ccc(F)cc1F	nt	nt	nt	nt	nt	20.9%
Cc1ccc(C)c(N2CCN(C(=O)c3cc(C)nc4c3c(C)nn4-c3cccc(F)c3)CC2)c1	60.8%	-4.2%	0.7%[59 µM]	nt	39.6%[57.1 µM]	nt
CC(CN1CC(=O)NC(=O)C1)N1CC(=O)NC(=O)C1 (stereo not drawn)	nt	nt	2.82µM*	nt	nt	-13.4%
SMILES	HP1b binding inh	JMJD2A Tudor inh	G9a inh	L3MBTL1 inh	BAZ2B block	Sfp PPTase inh
Cc1ccc(S(=O)(=O)Nc2cc3c(C(=O)O)c(C)oc3c3ccccc23)c(C)c1	?	?	50.1µM*	nt	50.1µM*	12.4%
COc1cc(NC(=S)Nc2ccc(Br)cc2Cl)c(OC)cc1Cl	?	-32.2%	10.1%[59 µM]	-5.1%	-2.0%	50.1µM*
CCOC(=O)c1cccc(NC(=O)CCc2c(C)nc3cc(-c4ccc(Cl)cc4)nn3c2C)c1	28.0%	-10.1%	-18.9%[59 µM]	nt	-14.9%	nt
CNc1ncnc2sc(-c3ccccc3)cc12	32.0%	-5.3%	-2.7%	nt	10.9%	-29.5%
c1ccc2c(c1)ncn2Cc1nnc2sc(-c3ccncc3)nn12	-25.8%	?	?	0.3%	-25.5%	15.8µM*
O=C(NCCN1C(=O)S/C(=C\c2cccnc2)C1=O)C1=NN(c2ccccc2)C(=O)CC1	-29.4%	3.55µM*	-1.4%[59 µM]	2.8%	-10.6%	-20.6%
Cc1ccc(N=C2NC(=O)CS2)cc1	59.8%	-19.1%[57.1 µM]	-0.4%[12.7 µM]	nt	-2.3%	19.0%
O=C(COC(=O)Cc1c(Cl)cccc1Cl)Nc1ccc2[nH]c(=O)[nH]c2c1	16.1%	-13.8%	50.1µM*	5.8%	-1.4%	nt
CCC(=O)N1CCc2cc(S(=O)(=O)CCC(=O)NCc3ccccc3OC)ccc21	66.5%	-4.3%	15.6%	nt	2.0%	11.1%
CC1=C(C)/C(=N\OS(=O)(=O)c2ccccc2)C=CC1=O	?	56.2µM*	15.8µM*	nt	39.8µM*	39.8µM*
Cc1c(C(=O)O)c(O)cc2c1C(=O)c1c(O)c([C@H]3O[C@H](CO)[C@@H](O)[C@H](O)[C@H]3O)c(O)c(O)c1C2=O	nt	nt	7.08µM*	nt	nt	?
OC(CN1CCCCC1)Cn1c2ccc(Cl)cc2c2cc(Cl)ccc21 (stereo not drawn)	0.9%	-30.3%	?	nt	-14.1%	50.1µM*
Cc1cc(Oc2ccc(Cl)cc2)nc(-c2ccccn2)n1	15.3%	-18.6%	17.8µM*	-16.6%	-2.5%	13.1%
Cc1ccc(NC(=O)CN2C(=O)CCSc3ccccc32)c(C)c1	26.6%	-4.4%	8.0%[59 µM]	nt	3.5%	nt
COc1cc2nc(N3CCN(c4cc(C)ccc4C)CC3)nc(N)c2cc1OC	-14.7%	?	50.1µM*	nt	50.1µM*	79.4µM*
COC(=O)C(Cc1c[nH]c2ccccc12)NC(=O)C(=O)c1c[nH]c2ccccc12 (stereo not drawn)	-16.1%	?	31.6µM*	nt	?	19.5%
CC(C)c1ccc(S(=O)(=O)N2CCC(n3c(C(F)(F)F)nc4cccnc43)CC2)cc1	16.1%	-25.6%	1.2%[59 µM]	nt	-15.6%	nt
COC(=O)c1c(NC(=O)/C(C#N)=C/c2ccc(OC)cc2)sc2c1CCC2	42.3%	-20.9%	-4.1%[59 µM]	nt	2.9%	nt
Cc1cc(=O)n(CC(=O)N2CCCCC2)c2c1c(C)nn2C	5.4%	-21.7%	16.0%[59 µM]	nt	-3.1%	nt
